# Key:
# Settings in all cases: concentration: 1 μM,replicates: in singlicate; n = 1
# [1] = test system: CAMK1
# [2] = test system: CAMK2A
# [3] = test system: CAMK2B
# [4] = test system: CAMK2D
# [5] = test system: CAMK2G
# [6] = test system: CAMK4
# [7] = test system: CAMKK1
# [8] = test system: CAMKK2
# [9] = test system: CASK
# [10] = test system: T1, CDC2L1
# T1 construct: gene CDK11B
# 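Further: KINOMEscan kinase panel screen.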
Compound,%Inh [1],%Inh [2],%Inh [3],%Inh [4],%Inh [5],%Inh [6],%Inh [7],%Inh [8],%Inh [9],%Inh [10]
Cc1cccc(-c2nc(Nc3ccncc3)c3sccc3n2)n1 [GW869641],24%,3%,9%,14%,18%,0%,11%,23%,21%,6%
COc1cccc(CNC(=O)NC2CCN(c3ccnc(Nc4cc(OC)c(OC)c(OC)c4)n3)C2)c1 (stereo not shown) [GSK1379765],35%,0%,0%,0%,19%,0%,16%,14%,0%,0%
Cn1cc(-c2cccc3c(N)c(C(N)=O)nnc23)cn1,33%,7%,2%,15%,0%,0%,5%,6%,4%,1%
Cl.Cl.NC[C@H](CC1CCCCC1)NC(=O)c1ccc(-c2ccnc3[nH]ccc23)s1 [GSK1581428],37%,0%,0%,7%,5%,0%,40%,27%,4%,0%
CN(c1ccccc1CNc1nc(Nc2ccc3c(c2)CC(=O)N3)ncc1C(F)(F)F)S(C)(=O)=O,0%,22%,18%,0%,59%,0%,58%,64%,0%,0%
CC(=O)Nc1nc2cnc(Nc3cc(NC(=O)c4cccc(CC(C)(C)C#N)c4)ccc3C)nc2s1,4%,0%,0%,7%,14%,0%,21%,11%,0%,16%
NC(=O)c1ccc(-c2cc3ncnc(SCC(=O)O)c3s2)cc1,0%,0%,0%,0%,0%,0%,75%,81%,0%,0%
Cc1nnc(-c2ccc3occ(-c4ccc(S(C)=O)cc4)c3n2)o1 (stereo not shown),3%,0%,0%,0%,0%,0%,6%,11%,0%,0%
Cn1ccc2ncnc(Oc3ccc(NC(=O)Nc4cnn(C(C)(C)C)c4)c(Cl)c3)c21,9%,0%,17%,0%,2%,7%,0%,0%,10%,0%
C[C@@H]1CCN(C(=O)N2CCCC2)C[C@@H]1N(C)c1ncnc2[nH]ccc12,5%,2%,0%,12%,14%,19%,15%,8%,0%,3%
Nc1nccc(-c2ccc3c(N)n[nH]c3c2)n1 [GSK1034945],11%,0%,5%,0%,0%,0%,1%,8%,6%,0%
CN1CCN(CCCNc2nccc(-c3c(-c4ccc(F)cc4)nn4cc(C(N)=O)ccc34)n2)CC1 [GW622475],31%,0%,0%,21%,37%,0%,11%,30%,3%,6%
Cc1ccc2c(-c3ccnc(Nc4ccc(C(F)(F)F)cc4)n3)cnn2n1 [GW819776],0%,0%,0%,0%,0%,0%,19%,0%,21%,0%
N#Cc1cccc(C(=O)NC2CCN(c3ccnc(Nc4ccc(F)cc4)n3)C2)c1 (stereo not shown) [GSK1379708],9%,0%,0%,0%,0%,0%,0%,0%,15%,0%
C[C@@H]1CNc2c(sc3ccc4nc(-c5ccc(O)cc5)ccc4c23)C(=O)N1,16%,35%,36%,32%,23%,30%,40%,58%,0%,0%
O=C(Nc1cccc(Oc2ccc3nccn3n2)c1)Nc1cccc(C(F)(F)F)c1,5%,0%,0%,0%,0%,0%,5%,0%,26%,1%
CC(=O)c1c(-c2ccncc2)[nH]c(-c2ccncc2)c1C [GW493036],26%,0%,0%,0%,0%,0%,0%,0%,25%,0%

Compound,%Inh [1],%Inh [2],%Inh [3],%Inh [4],%Inh [5],%Inh [6],%Inh [7],%Inh [8],%Inh [9],%Inh [10]
CN(c1ccc2c(c1)nc(NCc1ccc(F)cc1)n2C)c1ccnc(Nc2ccc(CS(C)(=O)=O)cc2)n1.Cl [GW813244],0%,0%,0%,0%,1%,0%,0%,6%,15%,94.5%
Cn1ccc2ncnc(Oc3ccc(NC(=O)Nc4ccnc(C(F)(F)F)c4)c(Cl)c3)c21,0%,0%,0%,13%,25%,0%,13%,7%,0%,0%
Cc1cccc2c(-c3ccncc3)c(-c3ccc(F)cc3)nn12.Cl [GW461487],0%,0%,0%,29%,32%,0%,0%,11%,3%,0%
CN(c1cccc(CNc2nc(Nc3ccc4c(c3)CC(=O)N4)ncc2C(F)(F)F)c1)S(C)(=O)=O,0%,0%,0%,7%,0%,0%,15%,16%,7%,0%
C[C@@H](Oc1cc(-n2cnc3cc(-c4cnn(C)c4)ccc32)sc1C(N)=O)c1ccccc1Cl [GSK580432],39%,0%,9%,23%,25%,0%,59%,90.3%,23%,0%
C[C@@H](Oc1cc(-n2cnc3ccc(-c4ccncc4)cc32)sc1C(N)=O)c1ccccc1Cl [GSK483724],40%,15%,0%,31%,37%,0%,34%,59%,14%,0%
O=C(NOCC1CC1)c1cc(Br)c(F)c(F)c1Nc1ccc(I)cc1Cl,0%,0%,0%,0%,0%,0%,0%,0%,0%,0%
Cn1ccc2ncnc(Oc3ccc(NC(=O)Nc4cncc(C(F)(F)F)c4)c(Cl)c3)c21,0%,0%,0%,0%,0%,0%,0%,14%,0%,0%
CSc1nccc(-c2c(-c3ccc(F)cc3)ncn2CCCN2CCOCC2)n1.Cl [SB-217146],6%,0%,0%,0%,0%,0%,0%,0%,0%,0%
C[C@@H]1CNc2c(sc3ccc4nc(-c5ccncc5)ccc4c23)C(=O)N1,19%,25%,23%,22%,14%,13%,27%,47%,0%,4%
CNC(=O)c1ccccc1Nc1nc(Nc2cccc(CS(C)(=O)=O)c2)ncc1C.O=CO [GSK1520489],76%,1%,0%,16%,34%,0%,88%,91.2%,59%,0%
COc1cc2ncn(-c3cc(OCC4CCCCC4)c(C(N)=O)s3)c2cc1OC [GSK204559],13%,0%,0%,5%,33%,0%,12%,26%,19%,0%
CN1CCN(CCNc2nc3cc(Oc4ccc(NC(=O)Nc5cc(C(F)(F)F)ccc5F)cc4)ccc3[nH]2)CC1.Cl.Cl [GW768504],15%,0%,0%,0%,0%,20%,0%,0%,16%,0%
O=C(Nc1ccc(Oc2ccc3nc(NC(=O)C4CC4)cn3n2)c(F)c1)c1cccn(-c2ccccc2)c1=O,5%,1%,0%,3%,2%,21%,11%,1%,3%,13%
Cc1ccc(Nc2ccnc(Nc3ccc4c(c3)CS(=O)(=O)C4)n2)cc1O.Cl [GW579362],62%,0%,0%,29%,42%,0%,24%,31%,12%,44%
CS(=O)c1ccc(-c2coc3ccc(-c4n[nH]c(=O)o4)cc23)cc1 (stereo not shown),0%,5%,16%,6%,3%,0%,7%,12%,26%,0%
O=C1NCCc2[nH]c(-c3ccncc3)cc21,13%,9%,10%,0%,0%,0%,0%,0%,0%,0%

# From paper PMC5540273 (PLoS ONE, 2017)
